{
  "source": "PubChem BioAssay",
  "note": "The source made the active and inactive calls. The rule behind the calls is not given here.",
  "data": [
    {"target": "Pantothenate synthetase (Mycobacterium tuberculosis (strain ATCC 25618 / H37Rv)) (UniProt P9WIL5)", "sequence (P9WIL5 whole entry, looked up)": "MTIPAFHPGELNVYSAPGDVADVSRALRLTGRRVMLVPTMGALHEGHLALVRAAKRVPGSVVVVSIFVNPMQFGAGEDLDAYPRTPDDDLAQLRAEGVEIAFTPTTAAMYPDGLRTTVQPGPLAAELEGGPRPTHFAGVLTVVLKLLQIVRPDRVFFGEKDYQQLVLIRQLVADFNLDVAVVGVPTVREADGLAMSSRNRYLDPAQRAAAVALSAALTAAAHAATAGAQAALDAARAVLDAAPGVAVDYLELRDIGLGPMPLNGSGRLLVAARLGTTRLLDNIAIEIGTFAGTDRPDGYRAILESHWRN", "assay": "Recombinant Mtb pantothenate synthetase (PanC) inhibitors, coupled enzyme, confirmatory (AID 375);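 note: 0% = full reaction with vehicle and 100% = no enzyme background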", "conditions": "coupled enzyme assay; at 10 µM, stronger effect = higher value", "values": [
      {"molecule": "CC(=Nc1cccc(O)c1)c1sc2ccccc2c1O", "inhibition": "0% (inactive)"},
      {"molecule": "N=c1ncn(CC(O)CN2CCOCC2)c2nc(N3CCOCC3)[nH]c12", "note": "(centres undefined)", "inhibition": "0% (inactive)"},
      {"molecule": "O=C(O)CCCC(=O)Nc1nc(-c2ccc(F)cc2)cs1", "inhibition": "0% (inactive)"},
      {"molecule": "Cc1ccc(C(C)C)c(OCc2nnc(SCC(=O)Nc3ncc(C)s3)n2C)c1", "inhibition": "2% (inactive)"},
      {"molecule": "COc1ccc(S(=O)(=O)N2CCC(C(=O)c3ccc4c(c3)OCCO4)CC2)cc1", "inhibition": "0% (inactive)"},
      {"molecule": "CC(C)CCn1c(=O)c2ccccc2n2c(CN(C)Cc3ccccc3)nnc12", "inhibition": "0% (inactive)"},
      {"molecule": "O=C(Cn1cc2c(n1)CCCCC2)N1CCc2ccccc21", "inhibition": "0% (inactive)"},
      {"molecule": "COc1ccccc1N1CCN(C(=O)C2CCCO2)CC1", "note": "(centres undefined)", "inhibition": "0% (inactive)"},
      {"molecule": "CN(C(=O)COC(=O)C1CCN(S(=O)(=O)c2cccs2)CC1)C1CCS(=O)(=O)C1", "note": "(centres undefined)", "inhibition": "7% (inactive)"},
      {"molecule": "COc1ccc(CCNC(=O)C2=COCCO2)cc1", "inhibition": "0% (inactive)"},
      {"molecule": "CCCc1ccc(S(=O)(=O)NCCc2ccncc2)cc1", "inhibition": "0% (inactive)"},
      {"molecule": "COc1ccc(NC(=O)CC2CCCCC2)cc1OC", "inhibition": "4% (inactive)"},
      {"molecule": "Cc1cc(C(=O)OCCO)c(C#N)c(N)n1", "inhibition": "0% (inactive)"},
      {"molecule": "Cc1cc(NC(=O)c2cc3ccccc3o2)cc(C)c1OCC(=O)N1CCOCC1", "inhibition": "0% (inactive)"},
      {"molecule": "CCOC(=O)CNC(=O)c1c(C)nn(-c2ccccc2)c1Cl", "inhibition": "0% (inactive)"},
      {"molecule": "CCOC(=O)N1CCC2(O)CCCCC2C1c1ccc(F)cc1", "note": "(centres undefined)", "inhibition": "1% (inactive)"},
      {"molecule": "Cn1c(=O)c2c(nc(NCCNC(=O)c3ccco3)n2Cc2ccccc2Cl)n(C)c1=O", "inhibition": "0% (inactive)"},
      {"molecule": "Cc1cc(Cl)c(S(=O)(=O)N2CCN(c3ccc(F)cc3)CC2)cc1OCC(N)=O", "inhibition": "0% (inactive)"},
      {"molecule": "O=C(c1ccco1)N1CCN(C(=O)c2ccc(Cn3cc(Br)cn3)o2)CC1", "inhibition": "4% (inactive)"},
      {"molecule": "CCOc1ccc2[nH]c(=O)c(CN(Cc3ccccc3)C(=O)N3CCCC3)cc2c1", "inhibition": "6% (inactive)"},
      {"molecule": "COC(=O)c1ccccc1S(=O)(=O)N(CCCN1CCOCC1)Cc1cccs1", "inhibition": "0% (inactive)"},
      {"molecule": "CCN(CC)S(=O)(=O)c1ccc(S(=O)(=O)N(Cc2ccccn2)Cc2ccco2)cc1", "inhibition": "11% (inactive)"},
      {"molecule": "Cc1ccc(-c2nc3cc(NC(=O)C(C)C)ccc3o2)cc1", "inhibition": "0% (inactive)"},
      {"molecule": "O=C(NCc1ccco1)C1CCN(c2ccc(N3CCOCC3)nn2)CC1", "inhibition": "0% (inactive)"},
      {"molecule": "O=C(NCc1cccs1)c1cc2c(s1)CCCC2", "inhibition": "0% (inactive)"},
      {"molecule": "COc1cccc(Oc2cnc(N)nc2-c2ccc(OC)cc2O)c1", "inhibition": "2% (inactive)"},
      {"molecule": "CCCCOc1ccc(-c2ncc(C(=O)OCC)c(N)n2)cc1", "inhibition": "11% (inactive)"},
      {"molecule": "CCC(=O)Oc1ccc2c(C)cc(=O)oc2c1C", "inhibition": "2% (inactive)"},
      {"molecule": "Cc1ccc(/C=c2\\sc3nc(-c4ccccc4Br)nn3c2=O)o1", "inhibition": "0% (inactive)"},
      {"molecule": "COc1ccc(C(=O)CN2C(=O)NC3(CCCc4ccccc43)C2=O)cc1OC", "note": "(centres undefined)", "inhibition": "0% (inactive)"},
      {"molecule": "CCOc1ccccc1Nc1nc2ccccc2[nH]1", "inhibition": "1% (inactive)"},
      {"molecule": "COc1ccc(OC)c(C2=NOC(C(=O)Nc3cccnc3)C2)c1", "note": "(centres undefined)", "inhibition": "0% (inactive)"},
      {"molecule": "Cc1cc(=O)n2nc(N3CCC(C(=O)N4CCN(Cc5ccccc5)CC4)CC3)sc2n1", "inhibition": "2% (inactive)"},
      {"molecule": "CCOc1ccccc1-c1nc(-c2ccc(NC(=O)Cc3ccccc3OC)cc2)no1", "inhibition": "2% (inactive)"},
      {"molecule": "OCCOCCN1CCN(C(c2ccccc2)c2ccc(Cl)cc2)CC1", "note": "(centres undefined)", "inhibition": "1% (inactive)"},
      {"molecule": "c1ccc(-c2noc(C34CC5CC(CC(C5)C3)C4)n2)nc1", "inhibition": "6% (inactive)"},
      {"molecule": "Cn1nnc2c(sc3nc(N4CCOCC4)c4c(c32)CCCC4)c1=O", "inhibition": "8% (inactive)"},
      {"molecule": "Cc1c(OCC(F)(F)F)ccnc1CS(=O)c1nc2ccccc2[nH]1", "note": "(centres undefined)", "inhibition": "6% (inactive)"},
      {"molecule": "CCOc1ccc(N(CC(=O)Nc2cccc(OC)c2)S(=O)(=O)c2c(C)noc2C)cc1", "inhibition": "11% (inactive)"}
    ]}
  ]
}
